This is a sample that favours compounds with a hit; in the whole collection about 10% have one here.
BAZ2B inh: blocks human BAZ2B; Potency, µM (titrated, usually from 114 µM), actives largely listed as inhibitors; Q9UIF8; AlphaScreen BAZ2B-H3K14Ac peptide displacement; actives 4.4% (n = 360,000); further: nearly all actives have a fitted effect of over 60% in size
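AlphaScreen luminescence quantifies BAZ2B engagement of H3K14Ac peptide; the protein and biotinylated peptide are both at 50 nM final, buffer PBS pH 7.4 with 0.01% Tween-20, all steps at room temperature.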
HP1b chromo inh: inhibitors of HP1-beta chromodomain binding to methylated histone tails | P83916 | AlphaScreen HP1-beta / biotin-H3K9me3 peptide binding | Potency, µM (highest dose often 114 µM), usual class: inhibitors | actives 0.56% (n = 390,000) | AID 540317; further: nearly all actives have a fitted effect of over 70% in size
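Compound inhibition of the preformed complex between 50 nM HP1-beta and 50 nM biotinylated H3K9me3 peptide was read by AlphaScreen. Buffer was PBS pH 7.4 with 0.01% Tween-20. Incubations ran 30 min at room temperature, with 10 ug/mL donor/acceptor beads.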
GLS inh: glutaminase GLS (human) inhibition; O94925; GLS enzymatic activity, qHTS titration; Potency, µM (highest dose often 45.5 µM), hits mostly inhibitors; actives 0.21% (n = 410,000); AID 624170
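Coupled fluorescence readout: glutamate oxidase/HRP/Amplex Red detect glutamate formed by hKGA from L-glutamine (1 mM solution added). Buffer 45 mM KH2PO4 pH 8.2, 0.02% Tween-20; reads at t0 and 30 min RT.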
G9a inh: G9a (human) methyltransferase inhibition; Q96KQ7; G9a H3K9 monomethylation, AlphaScreen, 2 h; Potency, µM (top dose mostly 102 µM), usual class: inhibitors; actives 8.8% (n = 350,000); AID 504332; further: nearly all actives have a fitted effect of over 75% in size
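G9a (20 nM) preincubated 15 min RT with compounds, then 500 nM biotinylated H3K9 peptide and 20 uM SAM added; 2 h RT reaction. Monomethyl-H3K9 product detected by AlphaScreen with anti-H3K9me1 antibody, streptavidin donor and anti-rabbit IgG acceptor beads.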
JMJD2A Tudor: JMJD2A Tudor domain (human) inhibition; Potency, µM (highest dose often 114 µM), hits mostly inhibitors; actives 4.4% (n = 390,000); AlphaScreen JMJD2A-Tudor / H3K4me3 peptide binding; O75164; further: nearly all actives have a fitted effect of over 50% in size
Target sequence (O75164 whole entry, looked up, the tested form may be a part): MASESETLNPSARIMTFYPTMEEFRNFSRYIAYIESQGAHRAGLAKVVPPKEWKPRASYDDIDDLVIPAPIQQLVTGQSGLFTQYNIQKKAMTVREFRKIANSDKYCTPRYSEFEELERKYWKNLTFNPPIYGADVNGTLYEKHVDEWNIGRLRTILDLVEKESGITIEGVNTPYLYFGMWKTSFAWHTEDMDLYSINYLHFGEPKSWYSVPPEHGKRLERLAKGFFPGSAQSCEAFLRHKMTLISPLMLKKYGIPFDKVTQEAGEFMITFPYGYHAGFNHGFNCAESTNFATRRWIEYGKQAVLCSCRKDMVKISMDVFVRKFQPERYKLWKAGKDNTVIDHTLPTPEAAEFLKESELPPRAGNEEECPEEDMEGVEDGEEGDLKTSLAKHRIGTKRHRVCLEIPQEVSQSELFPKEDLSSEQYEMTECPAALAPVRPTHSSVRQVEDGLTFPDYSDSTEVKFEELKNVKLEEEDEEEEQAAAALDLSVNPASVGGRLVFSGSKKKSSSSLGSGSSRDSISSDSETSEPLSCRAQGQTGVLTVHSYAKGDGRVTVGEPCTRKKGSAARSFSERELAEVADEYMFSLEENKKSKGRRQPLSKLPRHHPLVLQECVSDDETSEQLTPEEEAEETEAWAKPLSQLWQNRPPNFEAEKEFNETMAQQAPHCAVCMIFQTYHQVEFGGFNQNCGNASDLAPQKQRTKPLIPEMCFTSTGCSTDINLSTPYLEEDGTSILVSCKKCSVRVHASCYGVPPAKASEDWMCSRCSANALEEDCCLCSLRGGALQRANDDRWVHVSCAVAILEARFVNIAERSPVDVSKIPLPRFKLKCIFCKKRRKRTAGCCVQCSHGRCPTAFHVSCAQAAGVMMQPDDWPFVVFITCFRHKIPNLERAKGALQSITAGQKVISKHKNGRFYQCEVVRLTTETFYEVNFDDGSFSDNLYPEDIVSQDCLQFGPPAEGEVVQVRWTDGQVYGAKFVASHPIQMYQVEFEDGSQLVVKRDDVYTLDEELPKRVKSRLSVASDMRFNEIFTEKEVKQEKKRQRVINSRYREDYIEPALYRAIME
L3MBTL1 inh: blocks human L3MBTL1; Q9Y468; actives 0.66% (n = 230,000); Potency, µM (titrated, usually from 57.1 µM), most hits filed as inhibitors; AID 485360; AlphaScreen L3MBTL1–H3K9me1 peptide binding; further: nearly all actives have a fitted effect of over 60% in size
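Read-out is AlphaScreen signal from streptavidin donor and nickel chelate acceptor beads (10 ug/mL final each) bridging L3MBTL1 (50 nM) and biotinylated K9-monomethylated H3(1-15) peptide (75 nM), after 30 min compound exposure at room temperature.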
Numbers stand for hits; i = inactive; ? = inconclusive; nt = no result shown; ! = a repeat was not active; [ ] = another dose, or the depositor's remark. The call rests on the fitted dose curve; in most records, active means well fitted curve in the direction sought with a large enough effect; inconclusive means small, poorly fitted or top-dose-only effect, or another doubt; inactive means no such curve, though single readings can be large; an effect the other way counts as inactive or inconclusive.

SMILES	BAZ2B inh	HP1b chromo inh	GLS inh	G9a inh	JMJD2A Tudor	L3MBTL1 inh
COc1ccc(NC(=O)CSc2c3c(nc4ccc(Cl)cc24)CCCC3)cc1Cl	nt	i	i	i	i	nt
O=C(c1ccco1)N1CCN(Cc2ccc(F)cc2Cl)CC1	i	i	i	i	i	i
COc1cc(C(=O)NCC(=O)NC(C)c2ccc(-n3ccnc3)cc2)cc(OC)c1OC (configuration not stated)	i	i	i	i	i	i
CCc1nc2ccc(C(=O)N3CCN(c4cccc(C)c4C)CC3)cc2nc1CC	i	i	6.3µM!	i	i	nt
Cc1ccc(-c2csc(=Nc3cccnc3)n2CCCN2CCCC2=O)cc1C	?	?	i	i	?	i
O=C(NCc1ccccc1F)C(=O)NCC(c1ccco1)S(=O)(=O)c1cccs1 (configuration not stated)	i	i	i	i	i	nt
CCC(=O)N1CCc2cc(CNS(=O)(=O)c3cc(OC)ccc3OC)ccc21	i	i	i	i	i	nt
CN(C)c1ccc(N=Nc2ccc(S(N)(=O)=O)cc2)cc1	?	i	i	?	i	nt
COc1ccc2c(c1)c(=O)oc1c(C)c(OC(C)C(=O)NCC3CCC(C(=O)O)CC3)ccc12 (configuration not stated)	i	i	i	i[12.7 µM]	i	nt
Cc1[nH]c2ccccc2c1C(c1ccncc1)N1CCCCC1 (configuration not stated)	?	i	i	35µM	i	i
CCOC(=O)Nc1nc(-c2ccccc2)c(C(=O)c2ccccc2)s1	i	i	i	i	i	nt
O=Cc1ccc(-c2ccccc2OC(F)(F)F)o1	i	i	i	i	i	nt
O=C(Cc1cccs1)N=Nc1c(O)[nH]c2ccccc12	i	i	i	i	i	nt
CCN(CC)C1CC(=O)N(c2cccc(C)c2)C1=O (configuration not stated)	i	nt	nt	11µM	nt	i
Cc1ccc(-n2cc(CN(C)Cc3ncc[nH]3)c(-c3cccc(C)c3)n2)cc1	50µM	i	i	?	32µM	?
CCn1ccnc1CN(C)Cc1cn(-c2ccccc2)nc1-c1ccc(OC)cc1F	i	i	i	?	40µM	i
O=S(=O)(c1ccccc1)N1CCN(CC(O)COc2ccc3c(c2)CCC3)CC1 (configuration not stated)	i	i	i	?	i	nt
CCCN(CCC)c1nc(N)nc(C#N)n1	nt	i	nt	nt	i	nt
CC(C)NC(=S)N/N=C/c1cc(Br)ccc1O	17.8µM	?	i	i	50.1µM	?
COc1ccc(OC)c(C(c2nnnn2C2CCCC2)N2CCN(c3ccccc3)CC2)c1 (configuration not stated)	50.1µM	i	i	31.6µM	56.2µM	i
O=c1c(O)c(-c2ccccc2)oc2cc(O)cc(O)c12	nt	i	i	nt	i	i
CC1CCN(c2ccc(C(=O)O)cc2N)CC1	50µM	i	i	79µM	i	i
COc1cccc(NC(=O)CSc2nnc(-c3ccoc3C)n2C)c1	i	i	i	i	i	nt
CCCCOC(=O)CNc1n[nH]c(=S)[nH]c1=O	i	i	i	i[12.7 µM]	i	nt
C=CCN1C(=O)/C(=C\c2cccs2)C(C(=O)OC)=C1C	40µM	?	i	50µM	?	nt
SMILES	BAZ2B inh	HP1b chromo inh	GLS inh	G9a inh	JMJD2A Tudor	L3MBTL1 inh
COc1ccc(N2CCN(CC(=O)Nc3nc4c(s3)CC(C)CC4)CC2)cc1 (configuration not stated)	nt	?	i	10µM	50µM	?
O=[N+]([O-])c1ccccc1Nc1ccccc1[N+](=O)[O-]	nt	i	i	nt	i	nt
CCN(CC)S(=O)(=O)c1ccc2c(c1)c(=O)c(C(=O)N1CCN(c3ccc(F)cc3)CC1)cn2C	nt	i	i	i	i	nt
CC(NC(=O)Nc1ccc(O)cc1)(C(F)(F)F)C(F)(F)F	i	i	i	11µM	i	?
Brc1ccc(-c2nc3ncccn3c2NC2CCCCC2)o1	i	?	i	10µM	i	nt
COc1ccc(-n2cccc2/C=C2\C(=N)N3N=C(C(C)C)SC3=NC2=O)cc1	?	i	i	?	i	i
COc1ccc2nc(NC(=O)c3ccc(S(=O)(=O)N4CCCC(C)C4)cc3)sc2c1 (configuration not stated)	i	i	i	i	i	nt
COc1ccc2noc3c2c1C(=O)c1ccccc1-3	nt	i	i	nt	?	nt
COc1ccc(NC2CCCN(C(=O)c3cc(CC(C)C)nc(N)n3)C2)cc1 (configuration not stated)	i	i	i	45µM	i	nt

Source: PubChem BioAssay
